USP2a inh: qHTS Assay for Inhibitors of Ubiquitin-specific Protease USP2a Using CHOP2 as the Reporter. USP2 core, Ub-CHOP2 coupled fluorogenic reporter, 485/531. Potency, µM (highest dose often 38.3 µM), most hits filed as inhibitors. actives 0.01% (n = 330,000)
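Cell-free coupled assay: 10nM USP2 core preincubated 30min RT with compound in Tris-HCl pH 8.0/CaCl2/CHAPS buffer, then 25nM Ub-CHOP2 and 25nM reporter substrate; fluorescence (Ex 485/Em 531) read after 60min RT, normalized to NEM inhibition, concentration-response curves fitted.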
TR SRC2 fluor cs: Total Fluorescence Counterscreen for Inhibitors of the Interaction of Thyroid Hormone Receptor and Steroid Receptor Coregulator 2. TRb/SRC2 Texas Red total fluorescence interference. Potency, µM (titrated, usually from 106 µM). AID 1479, 2009. actives 0.29% (n = 280,000); active means well fitted curve in either direction with a large enough effect
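Flags fluorescent or light-absorbing compounds by total fluorescence, S + 2P, at 555 nm excitation and 632 nm emission. Mixture: 20 nM Texas Red SRC2 peptide, 0.6 uM human TRb LBD, 1 uM T3, 5% DMSO; compound exposure 5 h at ambient temperature.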
TRb SRC2 PPI: qHTS for Inhibitors of the Interaction of Thyroid Hormone Receptor and Steroid Receptor Coregulator 2 | Thyroid hormone receptor beta (Homo sapiens), P10828 | TRbeta-SRC2 peptide binding, fluorescence polarization; receptor liganded with 1 µM T3 | Potency, µM (highest dose often 106 µM), hits mostly inhibitors | actives 0.065% (n = 280,000) | AID 1469, 2008; further: nearly all actives have a fitted effect of over 50% in size
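Binding of a 20-amino-acid Texas Red SRC2 peptide (20 nM) to TRb ligand-binding domain (0.6 uM) with agonist T3 at 1 uM was followed by fluorescence polarization after a 5 hr room-temperature incubation.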
Eya2 phos inh: qHTS Assay for Inhibitors of the Phosphatase Activity of Eya2. Protein phosphatase EYA2 (Homo sapiens), O00167. actives 0.006% (n = 330,000). AID 488837, 2010. recombinant Eya2, OMFP fluorescence dephosphorylation (OMFP is methylfluorescein phosphate). Potency, µM (doses to about 76.9 µM), usual class: inhibitors
Target sequence (O00167 whole entry, looked up): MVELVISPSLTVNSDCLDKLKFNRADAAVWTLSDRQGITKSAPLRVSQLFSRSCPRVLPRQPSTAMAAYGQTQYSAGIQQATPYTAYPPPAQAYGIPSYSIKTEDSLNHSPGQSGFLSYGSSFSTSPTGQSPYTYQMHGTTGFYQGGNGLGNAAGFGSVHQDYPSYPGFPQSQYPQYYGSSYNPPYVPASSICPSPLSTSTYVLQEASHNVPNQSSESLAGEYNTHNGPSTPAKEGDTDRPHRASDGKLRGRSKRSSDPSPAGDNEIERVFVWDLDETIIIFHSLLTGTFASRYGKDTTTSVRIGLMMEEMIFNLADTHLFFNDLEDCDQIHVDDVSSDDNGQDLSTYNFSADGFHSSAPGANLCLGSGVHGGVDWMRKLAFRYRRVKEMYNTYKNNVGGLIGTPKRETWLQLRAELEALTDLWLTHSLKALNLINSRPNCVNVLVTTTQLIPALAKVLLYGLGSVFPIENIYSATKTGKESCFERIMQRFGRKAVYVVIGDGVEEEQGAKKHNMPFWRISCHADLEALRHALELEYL
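Eya2 protein (added as 0.2 uM solution) was preincubated with compound for 10 min at ambient temperature in 50 mM HEPES pH 7.5, 50 mM NaCl, 5 uM MgCl2, 0.05% BSA, 1 mM DTT. OMFP (added at 50 uM) then reacted 10 min; fluorescence read at 485/525 nm.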
TSHR antagonist: Antagonists of the Thyroid Stimulating Hormone Receptor: HTS campaign; Thyrotropin receptor (Homo sapiens), P16473; TSHR-expressing cells, TSH-stimulated cAMP HTRF, 2 h; active compounds read low; activity change, negative = inhibition, % at 11.5 µM; actives 0.2% (n = 330,000);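 active means activity change below a set negative limit, meaning inhibition stronger than a set level, cut at about -70% in these data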
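Inhibition of cAMP made by TSHR-expressing cells under TSH stimulation (4nM final, EC80; 2 h, 37 deg C) is quantified with a one-step lysis HTRF kit, anti-cAMP cryptate versus cAMP-d2.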
CBFb-RUNX1 inh: qHTS Assay for Compounds Blocking the Interaction Between CBF-beta and RUNX1 for the Treatment of Acute Myeloid Leukemia; AlphaScreen CBFb-His/RUNX1-biotin binding, biochemical; Potency, µM (series often up to 59.8 µM), actives largely listed as inhibitors; 230,000 tested, under 10 active; AID 1477, 2009
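Bead-based AlphaScreen assay; binding partners His-tagged CBF-beta and biotinylated RUNX1 at 30 nM each. Compound exposure 15 min after a 20-min protein preincubation; bead step 90 min; all steps at room temperature.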
Hits are given with their value; [ ] = remark or other dose. An excerpt weighted towards active compounds, which were near 0.38% of everything screened. Unless noted, the call rests on the fitted dose curve; in most records, active means well fitted curve in the direction sought with a large enough effect; inconclusive means small, poorly fitted or top-dose-only effect, or another doubt; inactive means no such curve, though single readings can be large; an effect the other way counts as inactive or inconclusive.

Results for O=C(C1CCN(S(=O)(=O)c2cccc3nonc23)CC1)N1CCN(c2cccc(Cl)c2)CC1 ?
TR SRC2 fluor cs: inactive; TRb SRC2 PPI: inactive

How did Cc1ccc(NC(=O)CSc2nnc(-c3cccnc3)s2)cc1 do in these assays?
USP2a inh: inactive; TR SRC2 fluor cs: 0.32µM[quencher]; TRb SRC2 PPI: inconclusive; Eya2 phos inh: inactive; TSHR antagonist: inactive; CBFb-RUNX1 inh: inactive

Results for COC(=O)c1nc2n(n1)C(c1cccc(Cl)c1)C1=C(CC(C)(C)CC1=O)N2 (stereo not given) ?
USP2a inh: inactive; TR SRC2 fluor cs: inactive; TRb SRC2 PPI: inactive; Eya2 phos inh: inactive; TSHR antagonist: inactive; CBFb-RUNX1 inh: inactive

How did OCC1OC(Oc2cccc3ccccc23)C(O)C(O)C1O (stereo not given) do in these assays?
USP2a inh: inactive; Eya2 phos inh: inactive; TSHR antagonist: inconclusive

How did CC(=O)N1CCN(c2ccc(NCc3ccc4c(c3)OCO4)cc2)CC1 do in these assays?
USP2a inh: inactive; TR SRC2 fluor cs: inactive; TRb SRC2 PPI: 40µM; Eya2 phos inh: inactive; TSHR antagonist: inactive

How did Cc1ccc(CN2CCN(/N=C/c3ccc(C(=O)O)cc3)CC2)cc1 do in these assays?
USP2a inh: inactive; TR SRC2 fluor cs: 0.063µM[quencher]; TRb SRC2 PPI: inactive; Eya2 phos inh: inactive; TSHR antagonist: inactive; CBFb-RUNX1 inh: inactive

Results for Cc1c(Nc2cc(Cl)c3nonc3c2[N+](=O)[O-])c(=O)n(-c2ccccc2)n1C ?
USP2a inh: inactive; TR SRC2 fluor cs: inactive; TRb SRC2 PPI: inactive; Eya2 phos inh: inactive; TSHR antagonist: -85; CBFb-RUNX1 inh: inactive

What do the screens show for `CC[C@@H](C(=O)[C@@H](C)[C@@H](O)[C@H](C)CCc1ccc(C)c(O)c1C(=O)O)[C@H]1O[C@](CC)([C@H]2CC[C@](O)(CC)[C@H](C)O2)C[C@@H]1C`?
USP2a inh: inactive; Eya2 phos inh: inactive; TSHR antagonist: -84

Results for Cc1cc(SCc2ccc([N+](=O)[O-])cc2)nc(=O)[nH]1 ?
USP2a inh: inactive; Eya2 phos inh: inactive; TSHR antagonist: -138

What do the screens show for `CNc1c(NC(=O)c2ccc3c(c2)OCO3)c(=O)oc2ccccc12`?
USP2a inh: inactive; Eya2 phos inh: inactive; TSHR antagonist: -136

Results for O=c1[nH]c2ccc(NCc3ccc(-c4ccc(Cl)cc4)o3)cc2[nH]1 ?
TR SRC2 fluor cs: 100µM[quencher]; TRb SRC2 PPI: inconclusive

How did CCN1CCN(C2=C(NS(=O)(=O)c3ccc(NC(C)=O)cc3)C(=O)c3ccccc3C2=O)CC1 do in these assays?
USP2a inh: inactive; Eya2 phos inh: inactive; TSHR antagonist: inactive

Results for Cc1ccc(NC(=O)CN2C(=O)c3cccnc3Sc3ccccc32)cc1C ?
TR SRC2 fluor cs: inactive; TRb SRC2 PPI: inactive

Results for CCCCCCCC/C=C\CCCCCCCCCCCCC ?
TR SRC2 fluor cs: inactive; TRb SRC2 PPI: inactive

Results for COc1ccc(C(=O)Nc2ccc(N3CCOCC3)cc2)cc1OC ?
USP2a inh: inactive; TR SRC2 fluor cs: inactive; TRb SRC2 PPI: inactive; Eya2 phos inh: inactive; TSHR antagonist: inactive; CBFb-RUNX1 inh: inactive

Results for O=S(=O)(Nc1ccc(O)c(Sc2nc3ccccc3s2)c1)c1cccc2ccccc12 ?
USP2a inh: inconclusive; TR SRC2 fluor cs: inactive; TRb SRC2 PPI: inactive; Eya2 phos inh: inactive; TSHR antagonist: -88; CBFb-RUNX1 inh: inactive

Source: PubChem BioAssay
